# The supplement of paper PMC6658780
# Counter-ions that a name gives are not always drawn. ± gives the standard deviation of the averaged measurements.
# What was measured:
# [1] = system: Escherichia coli ATCC BAA-2469; test: percent growth inhibition of drug + antibiotic vs DMSO control; higher = more growth inhibition; details: antibiotic (0.125x MIC): meropenem
# Experimental: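 Prestwick drugs tested at 20 uM and 7 uM with an antibiotic at 0.125x MIC (16 mg/L when MIC >128 mg/L) against E. coli ATCC BAA-2469 (NDM-1) in CAMHB, 384-well plates, duplicate runs. Percent growth inhibition was computed from OD600 (24 h minus 0 h) relative to DMSO wells. Drug + DMSO-only wells are also given. […]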
# [2] = system: Klebsiella pneumoniae KPC-119; test: percent growth inhibition of drug alone vs DMSO control; higher = more growth inhibition; details: antibiotic (0.125x MIC): none (0.1% DMSO)
# [3] = system: Klebsiella pneumoniae KPC-119; test: percent growth inhibition of drug + antibiotic vs DMSO control; higher = more growth inhibition
# [4] = antibiotic (0.125x MIC): colistin, 20 µM
# [5] = antibiotic (0.125x MIC): gentamicin, 7 µM
# [6] = antibiotic (0.125x MIC): colistin, 7 µM
compound,measurement,setting,value
Nc1nc(=S)c2ncn([C@@H]3O[C@H](CO)[C@@H](O)[C@H]3O)c2[nH]1 [Thioguanosine],percent growth inhibition,[1]; 7 µM,34.2 ± 1.9%
same,percent growth inhibition,[1]; 20 µM,81.6 ± 9.8%
CCN1CCCC1CNC(=O)c1cc(S(N)(=O)=O)ccc1OC (stereo not drawn) [Sulpiride],percent growth inhibition of drug alone,[2]; 7 µM,-2.88 ± 3.1%
same,percent growth inhibition of drug alone,[2]; 20 µM,-3.73 ± 0.65%
same,percent growth inhibition,[3]; [4],-7.13 ± 1.4%
CO[C@@]1(NC(=O)Cc2cccs2)C(=O)N2C(C(=O)O)=C(COC(N)=O)CS[C@@H]21 [Cefoxitin sodium salt],percent growth inhibition of drug alone,[2]; 7 µM,5.37 ± 2%
same,percent growth inhibition of drug alone,[2]; 20 µM,7.08 ± 6.2%
same,percent growth inhibition,[3]; [5],8.4 ± 13%
COc1cnc(NS(=O)(=O)c2ccc(N)cc2)nc1 [Sulfameter],percent growth inhibition of drug alone,[2]; 7 µM,-1.55 ± 2.6%
same,percent growth inhibition of drug alone,[2]; 20 µM,-0.515 ± 1.5%
same,percent growth inhibition,[3]; [4],-5.03 ± 15%
Oc1c(I)cc(Cl)c2cccnc12 [Clioquinol],percent growth inhibition of drug alone,[2]; 7 µM,12.1 ± 5%
same,percent growth inhibition of drug alone,[2]; 20 µM,44.53 ± 0.32%
same,percent growth inhibition,[3]; [6],47.2 ± 5.2%
same,percent growth inhibition,[3]; [4],98.97 ± 0.28%
CCOC(=O)OC(C)OC(=O)[C@@H]1N2C(=O)[C@@H](NC(=O)[C@H](N)c3ccccc3)[C@H]2SC1(C)C (stereo partly drawn) [Bacampicillin hydrochloride],percent growth inhibition of drug alone,[2]; 7 µM,0.511 ± 1.4%
same,percent growth inhibition of drug alone,[2]; 20 µM,-0.333 ± 0.47%
same,percent growth inhibition,[3]; [6],-4.19 ± 0.78%
OC(c1cc(C(F)(F)F)nc2c(C(F)(F)F)cccc12)C1CCCCN1 (stereo not drawn) [Mefloquine hydrochloride],percent growth inhibition of drug alone,[2]; 7 µM,0.355 ± 6.6%
same,percent growth inhibition of drug alone,[2]; 20 µM,-2.15 ± 1.1%
same,percent growth inhibition,[3]; [6],1.61 ± 13%
CC1CCc2cc(F)cc3c(=O)c(C(=O)O)cn1c23 (stereo not drawn) [Flumequine],percent growth inhibition of drug alone,[2]; 7 µM,15.15 ± 0.074%
same,percent growth inhibition of drug alone,[2]; 20 µM,65.7 ± 2.7%
same,percent growth inhibition,[3]; [6],88.42 ± 0.76%
same,percent growth inhibition,[3]; [4],95.6 ± 2.3%
CC(C)NC[C@H](O)COc1ccc(CC(N)=O)cc1 [(S)-(-)-Atenolol],percent growth inhibition of drug alone,[2]; 7 µM,0.932 ± 4.5%
same,percent growth inhibition of drug alone,[2]; 20 µM,-0.0403 ± 1.4%
same,percent growth inhibition,[3]; [4],-1.42 ± 6%
CC(C)Nc1cccnc1N1CCN(C(=O)c2cc3cc(NS(C)(=O)=O)ccc3[nH]2)CC1 [Delavirdine],percent growth inhibition of drug alone,[2]; 7 µM,-0.164 ± 2.9%
same,percent growth inhibition of drug alone,[2]; 20 µM,-1.86 ± 1%
same,percent growth inhibition,[3]; [6],-6.39 ± 0.99%
CCCCOC(=O)c1ccc(N)cc1 [Butamben],percent growth inhibition of drug alone,[2]; 7 µM,-0.672 ± 3.4%
same,percent growth inhibition of drug alone,[2]; 20 µM,-0.688 ± 0.36%
same,percent growth inhibition,[3]; [4],3.33 ± 3%
COc1nc(C)nc(Cl)c1NC1=NCCN1 [Moxonidine],percent growth inhibition of drug alone,[2]; 7 µM,-0.572 ± 3.2%
same,percent growth inhibition of drug alone,[2]; 20 µM,-0.25 ± 3.1%
same,percent growth inhibition,[3]; [4],-7.57 ± 6.4%
CN(C(=O)CN(CCO)CC(=O)N(C)C(C)(C)Cc1ccccc1)C(C)(C)Cc1ccccc1 [Oxethazaine],percent growth inhibition of drug alone,[2]; 7 µM,-4 ± 0.52%
same,percent growth inhibition of drug alone,[2]; 20 µM,-5.74 ± 4.4%
same,percent growth inhibition,[3]; [6],4.52 ± 0.46%
same,percent growth inhibition,[3]; [4],95.6 ± 1.6%
CO/N=C(\C(=O)N[C@@H]1C(=O)N2C(C(=O)O)=C(COC(C)=O)CS[C@H]12)c1csc(N)n1 [Cefotaxime sodium salt],percent growth inhibition of drug alone,[2]; 7 µM,4.98 ± 2%
same,percent growth inhibition of drug alone,[2]; 20 µM,37.8 ± 0.86%
same,percent growth inhibition,[3]; [5],29.3 ± 2.3%
C[C@@H]1CN(c2c(F)c(N)c3c(=O)c(C(=O)O)cn(C4CC4)c3c2F)C[C@H](C)N1 [Sparfloxacin],percent growth inhibition of drug alone,[2]; 7 µM,33.5 ± 3.3%
same,percent growth inhibition of drug alone,[2]; 20 µM,99.04 ± 0.49%
same,percent growth inhibition,[3]; [6],99.4 ± 0.42%
same,percent growth inhibition,[3]; [4],99.2 ± 0.83%
O=C1NCN(c2ccccc2)C12CCN(CCCC(c1ccc(F)cc1)c1ccc(F)cc1)CC2 [Fluspirilen],percent growth inhibition of drug alone,[2]; 7 µM,-0.668 ± 2.3%
same,percent growth inhibition of drug alone,[2]; 20 µM,-1.04 ± 3.2%
same,percent growth inhibition,[3]; [6],4.99 ± 4%
same,percent growth inhibition,[3]; [4],96.4 ± 1.1%
CO[C@@]1(NC(=O)CSCC#N)C(=O)N2C(C(=O)O)=C(CSc3nnnn3C)CS[C@@H]21 [Cefmetazole sodium salt],percent growth inhibition of drug alone,[2]; 7 µM,2.72 ± 1.2%
same,percent growth inhibition of drug alone,[2]; 20 µM,32.6 ± 2.3%
same,percent growth inhibition,[3]; [5],3.52 ± 6.6%
CS(=O)(=O)c1ccc([C@@H](O)[C@@H](CF)NC(=O)C(Cl)Cl)cc1 [Florfenicol],percent growth inhibition of drug alone,[2]; 7 µM,32.2 ± 2%
same,percent growth inhibition of drug alone,[2]; 20 µM,96.46 ± 0.59%
same,percent growth inhibition,[3]; [6],97.49 ± 0.25%
same,percent growth inhibition,[3]; [4],88.4 ± 7.8%
Oc1c(Cl)cc(Cl)c(Cl)c1Cc1c(O)c(Cl)cc(Cl)c1Cl [Hexachlorophene],percent growth inhibition of drug alone,[2]; 7 µM,0.779 ± 4.2%
same,percent growth inhibition of drug alone,[2]; 20 µM,18.8 ± 7.5%
same,percent growth inhibition,[3]; [6],4.52 ± 2.5%
CO[C@@H]1[C@@H](OC(N)=O)[C@@H](O)[C@H](Oc2ccc3c(O)c(NC(=O)c4ccc(O)c(CC=C(C)C)c4)c(=O)oc3c2C)OC1(C)C [Novobiocin sodium salt],percent growth inhibition of drug alone,[2]; 7 µM,0.874 ± 4.5%
same,percent growth inhibition of drug alone,[2]; 20 µM,5.13 ± 1.4%
same,percent growth inhibition,[3]; [6],34.1 ± 0.68%
same,percent growth inhibition,[3]; [4],98.55 ± 0.69%
COc1cccc2c1C(=O)c1c(O)c3c(c(O)c1C2=O)C[C@@](O)(C(C)=O)C[C@@H]3O[C@H]1C[C@H](N)[C@H](O)[C@H](C)O1 [Daunorubicin hydrochloride],percent growth inhibition of drug alone,[2]; 7 µM,5 ± 0.63%
same,percent growth inhibition of drug alone,[2]; 20 µM,5.26 ± 2.2%
same,percent growth inhibition,[3]; [6],-2.48 ± 6.2%
same,percent growth inhibition,[3]; [4],97.24 ± 0.46%
COc1cc(C)nc(-n2nc(C)cc2OC)n1 [Epirizole],percent growth inhibition of drug alone,[2]; 7 µM,-1.76 ± 0.66%
same,percent growth inhibition of drug alone,[2]; 20 µM,-0.885 ± 4.3%
same,percent growth inhibition,[3]; [6],55.5 ± 7.9%
same,percent growth inhibition,[3]; [4],-4.39 ± 3.8%
CCN(CC)CCOC(=O)C1(C2CCCCC2)CCCCC1 [Dicyclomine hydrochloride],percent growth inhibition of drug alone,[2]; 7 µM,0.63 ± 2%
same,percent growth inhibition of drug alone,[2]; 20 µM,2.04 ± 2.2%
same,percent growth inhibition,[3]; [4],-2.28 ± 7.1%
C=C1c2c(Cl)ccc(O)c2C(=O)C2=C(O)[C@]3(O)C(=O)C(C(N)=O)=C(O)[C@@H](N(C)C)[C@@H]3[C@@H](O)[C@H]12.O=C(O)c1cc(S(=O)(=O)O)ccc1O [Meclocycline sulfosalicylate],percent growth inhibition of drug alone,[2]; 7 µM,2.09 ± 6.8%
same,percent growth inhibition of drug alone,[2]; 20 µM,7.24 ± 1.1%
same,percent growth inhibition,[3]; [4],10.3 ± 2.3%
COc1cccc2c1C(=O)c1c(O)c3c(c(O)c1C2=O)C[C@@](O)(C(=O)CO)C[C@@H]3O[C@H]1C[C@H](N)[C@@H](O)[C@H](C)O1 [Epirubicin hydrochloride],percent growth inhibition of drug alone,[2]; 7 µM,-1.63 ± 2.7%
same,percent growth inhibition of drug alone,[2]; 20 µM,-0.106 ± 4.7%
same,percent growth inhibition,[3]; [6],-0.818 ± 0.78%
